{"source": "PubChem BioAssay (EPA / NIEHS)", "note": "Active and inactive are the calls of the source. How the source made its calls: active means hit-call score of the fitted dose curve at least 0.9, where 1 is the maximum; inactive means score below 0.9.", "data": [{"read-out": "E-selectin (Homo sapiens) (UniProt P16581)", "experiment": "BSK_3C_Eselectin: BioMAP Diversity Plus: 3C Assay for Eselectin Biomarker Activity (AID 2283015)", "conditions": "primary human endothelial cells (HUVEC); actives raise or lower the signal", "experimental": "BSK_3C is a cell-based, multiplexed-readout assay that uses umbilical vein endothelium, a human vascular primary cell, with measurements taken at 24 hours after chemical dosing in a 96-well plate.BSK_3C_Eselectin is an assay component measured in the BSK_3C assay. It measures E-selectin antibody related to regulation of gene expression using ELISA technology.Data from the assay component BSK_3C_Eselectin was analyzed into 1 assay endpoint. This assay endpoint, BSK_3C_Eselectin, was analyzed with bidirectional fitting relative to DMSO as the negative control and baseline of activity. Using a type of binding reporter, gain or loss-of-signal activity can be used to understand changes in the signaling as they relate to the gene SELE. Furthermore, this assay endpoint can be referred to as a primary readout, because this assay has produced multiple assay endpoints where this one serves a signaling function. To generalize the intended target to other relatable targets, this assay endpoint is annotated to the cell adhesion molecules intended target family, where the subfamily is selectins.\nThe levels of cell surface (or secreted, indicated by the prefix \"s\") biomarker endpoints were measured by ELISA. Overt cytotoxicity to cells in confluent adherent cultures (all systems other than the BT system) was assessed by measuring total protein levels using sulforhodamine B (SRB) staining in parallel cultures at the time of biomarker measurements, indicated as SRB endpoints. For proliferation assays for adherent cell types, individual cell types are cultured at sub-confluence and relative cell numbers quantified by SRB staining at time points optimized for each system (48 h: 3C and CASM3C systems; 72 h: BT and HDF3CGF systems; 96 h: SAg system). SRB was performed by staining cells with 0.1% SRB after fixation with 10% TCA and reading wells at 560 nm.Viability and proliferation of PBMC (T cells) was quantified by Alamar Blue reduction for the SAg and BT systems. For PBMC viability (referred to as PBMC Cytotoxicity within the assay endpoint names), cells were plated (75,000/well in a 96-well plate) and then chemical samples added for 1 h before addition of activators, SEB and TSST-1 (20 ng/mL final concentration each). Cells were incubated for 90 h. Then, Alamar Blue (20 uL/well) (Invitrogen, Cat DAL1100) was added for 6 h, and the plates were read with a fluorescence microplate reader at 546/580 nm (excitation/emission). For PBMC proliferation, cells were plated and activated as above but incubated for only 16 h prior to addition of Alamar Blue. Plates were read after 6 h.", "values": [{"smiles": "CCNS(=O)(=O)C(F)(F)C(F)(F)C(F)(F)C(F)(F)C(F)(F)C(F)(F)C(F)(F)C(F)(F)F", "outcome": "inactive"}, {"smiles": "Cc1ccc(N)cc1", "outcome": "inactive"}, {"smiles": "Oc1ccccc1Cl", "outcome": "inactive"}, {"smiles": "Nc1cc(Cl)cc(C(=O)O)c1Cl", "outcome": "inactive"}, {"smiles": "C[N+](C)(C)CC1CO1", "note": "(stereo not given)", "outcome": "inactive"}, {"smiles": "COC(=O)c1ccccc1N", "outcome": "inactive"}, {"smiles": "CN(C)C(=O)Nc1ccc(Cl)cc1", "outcome": "inactive"}, {"smiles": "COC(=O)Nc1nc2ccccc2[nH]1", "outcome": "inactive"}, {"smiles": "ClC1=C(Cl)[C@]2(Cl)[C@H]3[C@H]([C@@H]4C=C[C@H]3C4)[C@@]1(Cl)C2(Cl)Cl", "AC50": "30.9 µM (active)"}, {"smiles": "c1ccc(C2CO2)cc1", "note": "(stereo not given)", "outcome": "inactive"}, {"smiles": "CCN(CC)N=O", "outcome": "inactive"}, {"smiles": "Nc1ccc(Cl)cc1N", "AC50": "3.48 µM (active)"}, {"smiles": "CCCCCOC(=O)c1ccccc1C(=O)OCCCCC", "outcome": "inactive"}, {"smiles": "CO[C@@H]1[C@H](OC(=O)NC(=O)CCl)CC[C@]2(CO2)[C@H]1[C@@]1(C)O[C@@H]1CC=C(C)C", "AC50": "5.16 µM (active)"}, {"smiles": "Clc1ccccc1Cl", "outcome": "inactive"}, {"smiles": "CCC[CH2][Sn]([Cl])([CH2]CCC)[CH2]CCC", "AC50": "0.148 µM (active)"}, {"smiles": "CCCCCCCCn1sccc1=O", "AC50": "12.6 µM (active)"}, {"smiles": "c1ccc2c(c1)oc1ccccc12", "outcome": "inactive"}, {"smiles": "CC(C)COC(=O)c1ccccc1C(=O)OCC(C)C", "AC50": "28.8 µM (active)"}, {"smiles": "Oc1ccc2ccc3cccc4ccc1c2c34", "AC50": "29.9 µM (active)"}, {"smiles": "O=C(O)C1C2CCC(O2)C1C(=O)O", "note": "(stereo not given)", "AC50": "18.6 µM (active)"}, {"smiles": "O=C(N[C@H](c1ccccc1)[C@@H]1CN2CCC1CC2)c1c(Cl)ccc(C(F)(F)F)c1Cl", "outcome": "inactive"}, {"smiles": "Cc1ccc([N+](=O)[O-])cc1", "outcome": "inactive"}, {"smiles": "O=[N+]([O-])c1ccc(Oc2ccc(Cl)cc2Cl)cc1", "AC50": "20 µM (active)"}, {"smiles": "Cc1ccc(N)c(N)c1", "AC50": "6.22 µM (active)"}, {"smiles": "Cc1cccc(N)c1N", "AC50": "30.3 µM (active)"}, {"smiles": "C[C@]12C=CC3=C4CCC(=O)C=C4CC[C@H]3[C@@H]1CC[C@@H]2O", "AC50": "9.4 µM (active)"}, {"smiles": "N#CC(Br)Br", "outcome": "inactive"}, {"smiles": "O=P(OCCCl)(OCCCl)OCCCl", "outcome": "inactive"}, {"smiles": "[O-][Cl+]O", "outcome": "inactive"}, {"smiles": "c1ccc(NNc2ccccc2)cc1", "outcome": "inactive"}, {"smiles": "CCCCOC(=O)c1ccccc1C(=O)OCc1ccccc1", "outcome": "inactive"}, {"smiles": "[Cl-].[Cl-].[Hg+2]", "AC50": "36.7 µM (active)"}, {"smiles": "[As]#[In]", "outcome": "inactive"}, {"smiles": "Clc1ccc(C(c2ccc(Cl)cc2)C(Cl)Cl)cc1", "AC50": "29.7 µM (active)"}, {"smiles": "CC(C)N(Cc1ccccc1)C(=O)C(C)(C)C", "outcome": "inactive"}, {"smiles": "CC(C)(C)C(O)(CCc1ccc(Cl)cc1)Cn1cncn1", "note": "(stereo not given)", "outcome": "inactive"}, {"smiles": "Nc1ccc([N+](=O)[O-])cc1", "outcome": "inactive"}, {"smiles": "c1ccc(N=Nc2ccccc2)cc1", "outcome": "inactive"}, {"smiles": "Nc1ccc(N=Nc2ccccc2)cc1", "outcome": "inactive"}]}]}
